Sampled rows, rich in hits. Any-hit rate of the full collection: about 5%.
ALR H2O2 inh: human ALR oxidase inhibition via reduced H2O2 | P55789 | purified ALR, DTT oxidation, H2O2 HRP-luminol luminescence | inhibition, % (test concentration not listed) | 290,000 tested, 3.8% active;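 active = mean replicate inhibition above about 79%, with every replicate also reaching it, limit read from the data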
PREPL inhibitor: inhibitors of human prolyl oligopeptidase-like enzyme PREPL; recombinant PREPL, fluorescence polarization activity-based probe; inhibition, % at 5.96 µM; 320,000 tested, 0.68% active; AID 2751; in the data active = inhibition above about 43%
CHT allo act: human CHT allosteric activation; 310,000 tested, 0.49% active; AID 488977; B-score at 10 µM; Q9GZV3; CHT-expressing cells, membrane potential dye, choline EC20; hits give high values; LV-AA mutant CHT in HEK293 cells;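 active = initial fluorescence not abnormally high and integrated response B-score, plate-corrected, over 3 SD above library mean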
Target sequence (Q9GZV3 whole entry, looked up): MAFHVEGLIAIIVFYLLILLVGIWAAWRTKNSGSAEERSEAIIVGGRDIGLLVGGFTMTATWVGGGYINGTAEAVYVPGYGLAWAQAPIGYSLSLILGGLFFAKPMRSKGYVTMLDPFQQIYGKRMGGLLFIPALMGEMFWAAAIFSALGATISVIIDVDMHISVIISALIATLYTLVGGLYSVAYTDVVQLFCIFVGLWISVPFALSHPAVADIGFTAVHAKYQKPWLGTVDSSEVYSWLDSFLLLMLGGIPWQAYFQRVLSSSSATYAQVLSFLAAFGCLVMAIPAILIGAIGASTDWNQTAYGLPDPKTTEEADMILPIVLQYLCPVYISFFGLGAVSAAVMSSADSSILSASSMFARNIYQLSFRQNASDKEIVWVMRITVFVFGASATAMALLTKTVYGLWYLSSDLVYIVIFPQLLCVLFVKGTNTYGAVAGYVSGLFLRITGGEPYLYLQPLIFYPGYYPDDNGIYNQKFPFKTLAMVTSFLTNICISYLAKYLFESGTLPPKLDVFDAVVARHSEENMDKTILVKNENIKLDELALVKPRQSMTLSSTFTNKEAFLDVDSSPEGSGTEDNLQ
AI-2 QS mod: modulates the Vibrio harveyi AI-2 quorum sensing system | Vibrio harveyi JMH597 AI-2 luminescence/OD600 ratio, 9 h; hits give low values; strain lacks LuxN and CqsS sensors; 0 = neutral-control median | activity change, % at 7.5 µM | 300,000 tested, 0.4% active | AID 2094; in the data active = activity change below about -75%, passing the limit was not always enough;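 note: luminescence divided by OD600 gain over 9 h not by final OD600 alone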
CHT inh: inhibitors of human choline transporter CHT; Q9GZV3; CHT-expressing cells, membrane potential dye, choline response; hits give low values; B-score at 10 µM; 310,000 tested, 0.86% active; AID 488975;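 active = B-score over 3 SD under the library average, and starting fluorescence ratio not unusually high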;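 note: choline stimulus applied at its EC90 after an EC20 pre-addition; B-score computed on integrated fluorescence ratio after choline addition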
CHT activ conf: confirmation of human choline transporter (CHT) activators; shares compounds with CHT allo act; CHT-expressing cells, membrane potential dye fluorescence (FDSS); % of choline EC20–EC90 response window; HEK293 expressing CHT LV-AA mutant; choline added at its EC20; activation, % at 10 µM; 2,500 tested, 91% active; AID 504833;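 active = primary screen active, with duplicate mean activation above negative control mean plus 3 SD, cut at about 11% in these data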
HEK293 MP dye: CHT activator counter-screen hit in parental HEK293 cells. shares compounds with CHT allo act. membrane potential dye fluorescence (FDSS); measured after EC20 choline addition. ratio readout change at 10 µM, hits read low. 2,500 tested, 62% active. AID 623908;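 active = duplicate-averaged ratio beyond 3 SD from buffer wells, up or down, though filed actives are nearly all decreases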
Numbers stand for hits; i = inactive; ? = inconclusive; nt = no result given.

SMILES	ALR H2O2 inh	PREPL inhibitor	CHT allo act	AI-2 QS mod	CHT inh	CHT activ conf	HEK293 MP dye
CCCCCCn1c(CN2CCN(Cc3ccccc3)CC2)nc2c1c(=O)n(C)c(=O)n2C	i	i	i	i	i	24	i
CC1CN(C(=O)CSc2nc(N)cc(N)n2)CC(C)O1 (stereo unspecified)	nt	i	nt	nt	nt	nt	nt
CN(CC(=O)Nc1cccc(F)c1)C(=O)c1ccc(N2CCCCCC2)c([N+](=O)[O-])c1	i	i	i	i	i	nt	nt
CC1(C)CC(N2CCCC2)=CC(=[N+]2CCCCCC2)C1	i	i	8.6	i	i	54	i
COc1ccc(CN2CCC(N(CCc3ccccc3)Cc3ccccc3)CC2)c(OC)c1	nt	i	i	i	i	22	i
CCn1cc(C(=O)OC)c(=O)c2ccc(C)nc21	i	i	12	nt	i	79	-75
CCc1ccccc1OCC(=O)Nc1cccc(S(=O)(=O)NC2=NCCC2)c1	nt	i	nt	nt	nt	nt	nt
CC1CCN(Cc2c(C(=O)N/N=C/c3ccc(C(C)(C)C)cc3)nnn2-c2nonc2N)CC1	i	i	7	i	i	14	i
CCCCCCn1cc(C(=O)O)c(=O)c2cc(F)c(N3CCN(C)CC3)cc21	i	i	6.9	i	i	59	-76
CCOC(=O)c1cn2nc(N3CCCC3)ccc2n1	i	i	i	i	i	35	-38
CCN(C(=O)c1cccc(S(=O)(=O)N(C)C)c1)C12CC3CC(CC(C3)C1)C2	nt	i	9.7	i	i	14	i
Cc1cc(NCCOCCO)n2c(nc3ccccc32)c1C#N	i	i	i	i	i	51	-59
CCCCn1c(=N)n(CC(O)COc2ccccc2)c2ccccc21 (stereo unspecified)	i	i	i	i	i	36	i
COc1ccccc1NC(=O)COC(=O)c1[nH]c(=O)[nH]c(=O)c1N	i	i	nt	nt	nt	nt	nt
CCOC(=O)c1c(C)[nH]c(C(=O)OCc2ccccc2F)c1C	i	i	i	i	i	nt	nt
C=C(C)C1CC=C(C)/C(=N/NC(=O)CNc2ccc(C)cc2C)C1 (stereo unspecified)	i	i	i	i	i	nt	nt
CN1C(=O)C(O)(CC(=O)c2ccncc2)c2ccccc21 (stereo unspecified)	i	i	i	i	i	nt	nt
CC(C)c1cc(C(=O)N2CCCC(CCC(=O)NCc3ccccc3F)C2)n(C)n1 (stereo unspecified)	i	i	i	i	i	nt	nt
C#CCOCCOCCOCCNc1nc(N2CCN(C(=O)[C@H](CCCCN)n3cc([C@@H](N)CC(C)C)nn3)CC2)nc(N2CCN(C(=O)[C@H](Cc3ccc(O)cc3)n3cc([C@@H](N)CC(C)C)nn3)CC2)n1	i	i	i	i	i	nt	nt
CCN(CC)C(=O)[C@H]1CC(CC(=O)NCCCn2ccnc2)C(=O)N2CCc3c([nH]c4ccccc34)[C@]12C (stereo partly specified)	i	i	nt	nt	nt	nt	nt
CN(CC(=O)Nc1cccc(F)c1)C(=O)c1cc([N+](=O)[O-])ccc1N1CCCCC1	i	i	i	i	i	17	i
O=C(CN(C(=O)c1csnn1)c1cccc2c1CCCC2)NC1CCCC1	i	i	i	i	i	nt	nt
C=CCn1c(SCC(=O)O)nnc1-c1cccc(Cl)c1	i	i	6.6	i	i	i	i
O=C(CSc1ccc(F)cc1)Nc1ccc(N2CCOCC2)cc1	i	i	i	i	i	nt	nt
CCCN1C(=O)c2ccc(C(=O)Nc3cc(C)on3)cc2C1=O	nt	i	i	i	i	21	-27
SMILES	ALR H2O2 inh	PREPL inhibitor	CHT allo act	AI-2 QS mod	CHT inh	CHT activ conf	HEK293 MP dye
COc1cccc(=O)c2c(C)n(-c3ccc(C(=O)O)cc3)c(C)c12	i	i	i	?	i	nt	nt
O=C(NC1CC2CCC(C1)N2Cc1ccco1)c1ccccc1 (stereo unspecified)	i	i	7.7	i	i	i	i
CCOC(=O)c1c(C)[nH]c2cc(Br)c(O)cc12	i	i	i	i	i	nt	nt
O=C(c1cc2cc(Br)ccc2o1)N1CCCC1	i	i	i	i	i	nt	nt
O=C(NCC(c1ccco1)N1CCc2ccccc2C1)C(=O)Nc1cc(F)ccc1F (stereo unspecified)	i	i	i	i	i	nt	nt
COc1ccc(S(=O)(=O)N2CCCCCC2)cc1C(=O)N(C)CCOc1ccccc1	i	i	6.5	i	i	27	i

From PubChem
